# Compounds with a hit are over-represented: about 32% of the library has one in this group of screens.
# CYP2C19 act = cytochrome P450 2C19 (human) activation; recombinant CYP2C19, luciferin-H EGE luminescence; stronger effect = higher value; 0 = fully inhibited enzyme, 1 = untreated enzyme; AID 1025; activation factor at 5 µM; P33261; 96,000 tested, under 10 active;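 active means activation factor of at least 2 at 5 µM in the primary screen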;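 further: 0 = wells with 2.5 mM tranylcypromine and 1 = vehicle-only wells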
# PostGolgi yeast = growth inhibition of a yeast mutant, post-Golgi transport screen. AID 739. actives 0.9% (n = 98,000). post-Golgi transport phenotypic cell assay. inhibition, % at 10 µM;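 further: yeast cells grown in 1536-well plates; yeast grown about 18 h at 30C before absorbance read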
# CYP2C9 activ = increases human cytochrome P450 2C9 activity | recombinant CYP2C9, luciferin-H conversion, luminescence; stronger effect = higher value; factor 1 = untreated enzyme, 0 = blocked | actives 1.4% (n = 96,000) | AID 1024 | activation factor at 5 µM;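 active means activation factor of 2 or more for CYP2C9 at a 5 µM dose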;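 further: 0 = sulfaphenazole-blocked wells and 1 = vehicle-only wells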
# Target sequence (P11712 whole entry, looked up): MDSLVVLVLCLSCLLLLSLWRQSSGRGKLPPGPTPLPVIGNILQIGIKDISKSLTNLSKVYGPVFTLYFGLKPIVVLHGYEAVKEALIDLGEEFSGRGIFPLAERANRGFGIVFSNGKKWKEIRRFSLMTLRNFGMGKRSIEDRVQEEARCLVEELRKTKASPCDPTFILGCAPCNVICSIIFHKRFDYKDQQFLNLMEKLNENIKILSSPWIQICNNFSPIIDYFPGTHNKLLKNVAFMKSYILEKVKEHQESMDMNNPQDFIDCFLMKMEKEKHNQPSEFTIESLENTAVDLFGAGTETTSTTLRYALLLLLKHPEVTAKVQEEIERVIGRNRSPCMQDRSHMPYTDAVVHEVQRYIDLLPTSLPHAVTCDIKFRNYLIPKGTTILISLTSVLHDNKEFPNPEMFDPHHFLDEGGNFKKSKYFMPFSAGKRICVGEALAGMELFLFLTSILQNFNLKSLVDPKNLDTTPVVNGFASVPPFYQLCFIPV
# CYP2C9 inhib = blocks human cytochrome P450 2C9; AID 777; CYP2C9 Supersomes, luciferin-H conversion, luminescence; inhibition, % at 5 µM; P11712; actives 20% (n = 96,000);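 active means blocking of liver enzyme CYP2C9 beyond about 50% at 5 µM, limit read from the data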
# CYP2C19 inh = inhibitors of human CYP2C19; actives 21% (n = 96,000); CYP2C19 Supersomes, luciferin-H EGE luminescence, 30 min; P33261; inhibition, % at 5 µM;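 active means CYP2C19 inhibition above a set limit at 5 µM in the primary screen, cut at about 50% in these data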;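 further: plate controls were negative control wells for no effect and 2.5 mM tranylcypromine positive control for full effect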
# PostGolgi ctrl = growth of the yeast control strain, post-Golgi counter-screen; efflux-deficient yeast background strain, growth absorbance A615, 16 h; actives 5% (n = 98,000); inhibition, % at 10 µM; AID 738
# The depositor's hits bear a star; x = not tested or not shown. Unless noted, no stated cut-off is given here; in the data, active means inhibition above about 30%; inactive means the rest.
SMILES,CYP2C19 act,PostGolgi yeast,CYP2C9 activ,CYP2C9 inhib,CYP2C19 inh,PostGolgi ctrl
O=C(NCc1ccco1)C1CCN(c2nc3ccccc3n2Cc2ccc(F)cc2)CC1,0.8,1,0.5,47,24,16
CC1(C)NC(=O)N(CCOc2cccc(Cl)c2Cl)C1=O,0.1,-4,0.7,32,87*,11
c1ccc(CNc2nc3ccccc3n2CCN2CCOCC2)nc1,0.9,2,0.9,10,6,8
COc1cc2c(cc1NC(=O)c1cc(-c3cccnc3)nc3ccc(C)cc13)oc1ccccc12,0.7,-13,0.2,75*,31,2
O=S(=O)(NCc1ccc(F)cc1)c1cccc(S(=O)(=O)N2CCOCC2)c1,0.5,0,0.5,47,49,-11
Cn1nc(-c2ccccc2)c(C(O)c2ccc(Cl)cc2)c1Cl (stereo not drawn),0,6,0.1,88*,95*,25
O=c1nc2ccccc2c2n1CC(CN1CCN(c3cccc(Cl)c3)CC1)N2 (stereo not drawn),1.2,15,1.3,-30,-15,14
COc1ccccc1NC(=O)CN1CCN(c2ccc(Cl)cc2)CC1,0.6,1,0.7,32,41,32*
O=C(O)C1C2CCC(C2)C1C(=O)NCc1ccccn1 (stereo not drawn),0.9,-2,0.8,16,9,3
Cc1cc(NC(=O)COC(=O)COc2ccc3c(c2)CCC3)no1,0.9,-1,1,-5,6,7
CC(=O)c1cccc(OCCN2C(=O)NC(C)(C)C2=O)c1,0.7,9,0.5,50*,34,4
Cc1cc([N+](=O)[O-])nn1Cc1c(F)c(F)c(F)c(F)c1F,0.6,-2,0.7,27,39,9
Cc1nc(C)c(-c2csc(Nc3cccnc3)n2)s1,0.7,-7,0.8,20,26,1
CO/N=C(/CS(=O)(=O)c1ccc(C)cc1)c1ccc(OC)cc1,0,8,0.8,17,99*,-5
CCN(CC)C(=O)C1CCN(S(=O)(=O)c2ccc3oc4ccccc4c3c2)CC1,0.8,-3,1.8,-75,17,10
COc1ccccc1N1CCN(C(=O)c2ccc(S(=O)(=O)N3CCCCCC3)cc2)CC1,0.5,-1,0.3,71*,52*,3
CCSc1nnc(NC(=O)c2csc3c2CCC(C)C3)s1 (stereo not drawn),1.2,-5,0.2,82*,-20,7
Cc1cccc(OCCC(=O)NCC(c2ccccc2)N(C)C)c1 (stereo not drawn),0.8,-4,1,1,17,1
O=C(NCC1COc2ccccc2O1)c1ccccc1 (stereo not drawn),0.1,-2,0.8,17,95*,7
O=C(COc1ccc(Cl)cc1Cl)N1CCCC1,0.8,5,1.1,-12,15,5
O=C(COc1ccc(/C=N/NC(=O)c2cc3ccccc3o2)cc1Cl)Nc1ccccc1,1.1,-16,0.7,28,-6,-2
CCOc1cc(CNC(C)C)c(Cl)cc1OCC(=O)NCCc1ccccc1,0.2,0,0.7,33,77*,1
CCCn1c(SCc2ccccc2)nc2c1c(=O)[nH]c(=O)n2C,0.8,-3,1.1,-9,24,50*
CCN1CCN(S(=O)(=O)c2ccc(OC)c(Br)c2)CC1,0.3,0,2.6*,-159,72*,7
CC(=O)Nc1ccc(S(=O)(=O)NNC(=O)COc2ccc(C(C)(C)C)cc2)cc1,0.9,-3,1.1,-9,12,6
SMILES,CYP2C19 act,PostGolgi yeast,CYP2C9 activ,CYP2C9 inhib,CYP2C19 inh,PostGolgi ctrl
CCOC(=O)N1CCN(C/C(C)=C/c2ccccc2)CC1,0.4,-44,0.4,65*,61*,-2
COc1cccc(N2CCN(c3c(C#N)c(C(F)(F)F)nn3C)CC2)c1,0.1,1,0.1,92*,94*,51*
O=c1[nH][nH]c2nc(C(F)(F)F)cc(C(F)(F)F)c12,1,-2,0.9,6,0,0
CCC(c1nnnn1Cc1ccc2c(c1)OCO2)N1CCN(c2ccccc2)CC1 (stereo not drawn),0.3,2,0.2,81*,68*,22
CN(c1ccccc1)S(=O)(=O)c1ccc(NC(=O)c2ccc(-c3ccccc3)cc2)cc1,0.4,1,0.2,84*,62*,15
Cc1ccccc1CSc1nc2n(n1)C(c1cccs1)C1=C(CCCC1=O)N2 (stereo not drawn),0.8,-15,0.4,58*,17,9
CC1(C)Cc2ccccc2-c2nc3ccccc3c(=O)n21,0.8,-11,0.7,34,18,13
Cc1csc2ncc(C(=O)NCc3ccco3)c(=O)n12,x,17,x,x,x,-2
COc1ccc2c(c1)c1nnc(SCC(=O)N3CCCCC3C)nc1n2C (stereo not drawn),0.9,20,1,0,12,3
N#Cc1ccccc1CSc1ccccn1,0.4,7,1,5,56*,14
CC(C)NC(=O)CSc1nc2ccccc2c(=O)n1CCCOC(C)C,0.8,-6,0.5,54*,18,-8
CCOC(=O)c1[nH]c(C)c(C(=O)N2CCN(c3ccccc3)CC2)c1C,0.7,-2,0.5,55*,35,7
O=c1c2c3c(sc2nc2sc(C4CC4)nn12)CCCC3,0.7,7,0.9,13,32,15
Cc1ncc(CC(=O)n2cc(C(=O)c3cc(F)ccc3O)cn2)s1,1.1,0,0.9,6,-9,1
Cc1ccc(S(=O)(=O)NCc2nnc(SCC(=O)Nc3cccc(C)c3C)n2C)cc1,1.2,2,0.8,25,-16,4
COc1cc(OC)nc(Oc2ccccc2C(=O)Oc2ccc(F)cc2Cl)n1,0.7,-1,0.6,42,33,29
O=C(NNC(=O)c1ccco1)c1cccc([N+](=O)[O-])c1,1,-9,0.9,6,0,7
N#Cc1ccc(CN2CCN(C(=O)c3ccccc3)CC2)c(Cl)c1,0.3,4,0.6,36,74*,6
C/C(N)=C(/C#N)C(=O)COC(=O)c1ccc(C)c(S(=O)(=O)N2CCCCC2)c1,0.2,2,0.4,62*,81*,-2
CC(=O)Nc1ccc(OCC=C(Cl)Cl)cc1,0.8,4,0.8,18,24,9
O=C(O)C1C2C=CC(C2)C1C(=O)NCCc1cccc(Cl)c1 (stereo not drawn),x,3,x,x,x,13
O=C(COC(=O)CSc1nnc(-c2ccc(Cl)cc2)o1)NCc1ccc2c(c1)OCO2,1,-3,1.2,-21,-4,4
C=CCn1c(SCC(=O)NCC2CCCO2)nc2scc(-c3ccco3)c2c1=O (stereo not drawn),0.2,10,0.2,81*,78*,11
CCN1CC2=C(OC(N)=C(C#N)C2c2ccccc2)/C(=C\c2ccccc2)C1 (stereo not drawn),0.1,0,0.3,66*,91*,6
Cc1cccc(Cn2cnc3c(nnn3Cc3ccc(F)cc3)c2=O)c1,0.4,0,2.5*,-153,58*,11

# Bioassay records deposited in PubChem by several laboratories.
